Data on 92 compounds can be found in PubChem BioAssay AID485364 (National Center for Advancing Translational Sciences (NCATS), 2010).

Screen size: about 360,000 compounds; about 11,000 (3.1%) were called active. Where a call stands in place of a potency, no number is given. Inconclusive results (about 4%) are left out. Calls follow the shape of the dose curve; as a rule, active = well fitted inhibition curve with a large enough effect; inconclusive = small, poorly fitted or top-dose-only effect; inactive = no such curve, though single readings can be large or run the other way. The sample as a whole holds a higher share of actives than the screen did.
Potency is read from the fitted curve at half-maximal effect.

For this assay, the target named is Schistosoma mansoni thioredoxin glutathione reductase (TGR) (UniProt Q962Y6). As to the kind of experiment: qHTS Assay for the Inhibitors of Schistosoma Mansoni Peroxiredoxins. Also: nearly all actives have a fitted effect of over 60% in size. The conditions noted are these: purified TGR, DTNB reduction, TNB absorbance 405 nm; series mostly up to 114 µM. In outline: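 TGR 20 nM + NADPH 100 uM (dispensed conc.), cpd preinc 15 min RT; start with NADPH (500 uM addition) then DTNB (15 mM addition). Kinetic TNB absorbance, 405 nm filter. Four-parameter Hill fit across titration.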
(In general: Quantitative high-throughput screening tests each substance at several concentrations.)
As to `Cc1ccc(Cn2c(CCCNC(=O)C3CCCCC3)nc3ccccc32)cc1`, the Potency entry is “inactive”.

With `CC(=O)Oc1cc2c(C(=O)NCCN3CCOCC3)c(C)oc2c2ccccc12`, the Potency was 25.1 µM (active).

As for `CC(=O)c1cc(-c2ccccc2)[nH]c1N1CCCC1`, the Potency is 50.1 µM (active).

As to `O=S(=O)(c1ccc(Br)cc1)c1nnn2c1nc(N1CCOCC1)c1sccc12`, the Potency result was “inactive”.

In the case of `O=C(CC(c1cccs1)N1Cc2ccccc2C1=O)Nc1ccc(F)c(F)c1` (configuration not stated), the Potency entry is “inactive”.

As to `CC(C)(C)c1cc(CN2CCN(CCC#N)CC2)cc(C(C)(C)C)c1O`, the Potency is 2.24 µM (active).

`CC(=O)c1ccc(N2CCN(c3nc4c(S(=O)(=O)c5ccccc5)nnn4c4ccc(Cl)cc34)CC2)cc1`: the Potency result is “inactive”.

`CCOc1ccccc1NC(=O)CN1CCN(S(=O)(=O)c2ccc(Br)cc2)CC1`: the Potency result is “inactive”.

Turning to `CCN(CC)S(=O)(=O)c1ccc2c(c1)c(=O)c(C(=O)N1CCN(c3cccc(Cl)c3)CC1)cn2C`, the Potency entry is “inactive”.

In the case of `COc1ccc(N2CCN(C(=O)CSCc3nc(-c4ccccc4Cl)oc3C)CC2)cc1`, the Potency entry is “inactive”.

As for `O=C(/C=C/NCc1ccc(F)cc1)c1ccccc1`, the Potency entry was “inactive”.

As for `CCOC(=O)CSc1ccccn1`, the Potency result was “inactive”.

Regarding `CCn1cc(C(=O)N2CCN(c3cc(C)ccc3C)CC2)c(=O)c2cc(S(=O)(=O)N(C)C3CCCCC3)ccc21`, the Potency result was “inactive”.

Consider `Cc1ccc(NC(=O)CSc2nc3c([nH]c4ccccc43)c(=O)n2-c2ccccc2)c(C)c1`, for which the Potency result is “inactive”.

Take `COC(=O)C1=C(C)N(c2ccc(Br)cc2)C(=O)/C1=C\c1ccco1`: the Potency was 35.5 µM (active).

For `CC1=C(c2ccc(Cl)cc2)S(=O)(=O)N=C1N1CCN(c2cc(C)ccc2C)CC1`, the Potency result was “inactive”.

With `O=C(COc1ccc(Cl)cc1)Nc1ccc(-c2nc3cc(Cl)ccc3o2)c(O)c1`, the Potency result was “inactive”.

In the case of `O=C(CSc1ncc(CO)n1Cc1ccc(Cl)cc1)NCc1ccc(F)cc1`, the Potency entry is “inactive”.

For the compound `Oc1ccc(N=Cc2c(O)ccc3ccccc23)cc1`, the Potency was 28.2 µM (active).

As to `COc1cc(OC)c(C(=O)OCC(=O)N2CC(=O)Nc3ccccc32)cc1OC`, the Potency result is “inactive”.

As for `O=C(Nc1ccc(N2CCOCC2)cc1)c1ccc2c(c1)OCO2`, the Potency result is “inactive”.

For the compound `Cc1ccc(-c2nn(-c3cccc(F)c3)cc2CNCCc2ccncc2)o1`, the Potency entry was “inactive”.

Turning to `Cc1ccc(-c2cc(C(=O)Oc3ccccc3Cl)no2)cc1C`, the Potency result is “inactive”.

For `CN(C(=O)CSc1nc2ccc(NC(=O)COc3ccccc3)cc2s1)c1ccccc1`, the Potency result is “inactive”.

For the compound `Cc1ccc(NC(=O)C2CCCN2C(=O)OCc2ccccc2)cc1C` (configuration not stated), the Potency result is “inactive”.

Turning to `Cc1cccc(C(=O)Nc2ccc(C(=O)N/N=C/c3cccc(C)n3)cc2)c1`, the Potency result is “inactive”.

Turning to `CC(=O)N(Cc1cc(=O)[nH]c2ccccc12)c1ccc(C)cc1C`, the Potency entry was “inactive”.

`Cc1cccc(OCCCC(=O)Nc2sc3c(c2C(N)=O)CCC(C)C3)c1` (configuration not stated): the Potency entry was “inactive”.

On to `Cc1ccc2nc(SCC(=O)N3CCN(c4ccccc4)CC3)nc(=O)n2c1`, for which the Potency was 50.1 µM (active).

On to `COc1ccc(-n2ccn(CC(=O)Nc3ccc(C)c(C)c3)c(=O)c2=O)cc1OC`, for which the Potency result is “inactive”.

With `CCOc1ccc(-n2c(SCC(N)=O)nnc2-c2ccco2)cc1`, the Potency entry was “inactive”.

In the case of `O=C(CCc1nnc(Cc2ccc3c(c2)OCO3)o1)NCCc1ccccc1Cl`, the Potency was 31.6 µM (active).

Take `O=C(O)c1c(CNCc2cccc(F)c2)c2ccccc2n1Cc1ccccc1`: the Potency result was “inactive”.

For the compound `COc1cc(C)ccc1OCCSc1nc2ccc(NC(=O)c3ccc(C)cc3)cc2s1`, the Potency entry is “inactive”.

Take `COC(=O)c1ccc(-c2c(-c3ccccc3)ncc3cc(OC)c(OC)cc23)cc1`: the Potency is 14.1 µM (active).

Regarding `Cc1cc(NC(=O)CSc2nnnn2-c2ccc(F)cc2)no1`, the Potency result is “inactive”.

Turning to `CC(C)C(=O)NC(=S)Nc1ccccc1F`, the Potency result is “inactive”.

With `COc1cc(OC)c(C2C=C(C(=O)O)Nc3ncnn32)cc1OC` (configuration not stated), the Potency result was “inactive”.

As to `CCOC(=O)Cn1c(=O)n(-c2ccccc2OC)c2nc(-c3cccc(F)c3)nc(C(N)=O)c21`, the Potency result is “inactive”.

`Cc1cc(NC(=O)c2cccc(Cl)c2)ccc1-c1cc2ccccc2oc1=O`: the Potency result was “inactive”.

On to `CCCn1c(=N)n(CC(O)COc2ccccc2OC)c2ccccc21` (configuration not stated), for which the Potency entry was “inactive”.

Take `CC(C)CCN1CCN(Cc2ccc(C(F)(F)F)cc2)CC1CCO` (configuration not stated): the Potency entry is “inactive”.

On to `CCOC(=O)c1c(C)oc2ccc(N(C(=O)c3ccncc3)S(=O)(=O)c3ccc(CC)cc3)cc12`, for which the Potency result was “inactive”.

In the case of `CCOC(=O)C(=CNc1cccc(C)n1)C(=O)OCC`, the Potency entry is “inactive”.

Turning to `CCOc1ccc(C2C(C#N)=C(N)N(N(C)C)C3=C2C(=O)CCC3)cc1` (configuration not stated), the Potency result was “inactive”.

For the compound `O=C(Cc1ccc(Cl)cc1)NC(=S)Nc1ccccc1O`, the Potency entry is “inactive”.

Take `Cc1ccc(C(=O)N2c3ncnn3C3(CCCCC3)[C@@H]3CCCC[C@@H]32)cc1`: the Potency entry was “inactive”.

Regarding `O=C(CSc1nnc(-c2ccccc2F)o1)Nc1cccc(C(F)(F)F)c1`, the Potency entry is “inactive”.

With `CCOC(=O)C1Cn2c(nc3c(c2=O)C(C)(CC)Cc2ccccc2-3)S1` (configuration not stated), the Potency result is “inactive”.

On to `O=C(CNc1ccc(F)cc1F)NC(=O)NCc1ccco1`, for which the Potency is 28.2 µM (active).

Regarding `O=C(CC1OC(=O)c2ccccc21)NC1CCCCC1` (configuration not stated), the Potency entry is “inactive”.

Turning to `CCn1c(SC)nc(O)c(C(c2ccc(OC)c(O)c2)c2c(O)nc(SC)n(CC)c2=O)c1=O`, the Potency was 3.98 µM (active).

Consider `CCCC(NC(=O)c1ccco1)c1nc2ccccc2[nH]1` (configuration not stated), for which the Potency result was “inactive”.

Consider `Cc1cc(C)nc(SC(C)C(=O)N/N=C/c2cccs2)n1` (configuration not stated), for which the Potency result is “inactive”.

Regarding `CNC(=O)C1CCN(S(=O)(=O)c2c(C)noc2/C=C/c2cccc(C)c2)CC1`, the Potency result was “inactive”.

Turning to `O=C1C(=O)N(CCN2CCOCC2)C(c2ccccn2)/C1=C(/O)c1ccc(Cl)cc1` (configuration not stated), the Potency was 20 µM (active).

Take `CCc1ccccc1NC(=O)CSc1nnc([C@@H](NC(=O)OC(C)(C)C)C(C)CC)o1` (some centres not stated): the Potency entry is “inactive”.

As for `O=C(CSc1nc(-c2ccccc2)cs1)Nc1cccc([N+](=O)[O-])c1`, the Potency result is “inactive”.

As for `O=C1[C@@H]2C(Cc3ccc(O)cc3)NC3(C(=O)Nc4ccc(F)cc43)[C@@H]2C(=O)N1c1ccc(F)cc1` (some centres not stated), the Potency result is “inactive”.

`CCOc1ccc(CCNC(=O)c2cc3c(=O)n(C)c4ccccc4c3n2C)cc1`: the Potency entry was “inactive”.

For `CCOC(=O)c1ccc(NC(=O)C2CCN(S(=O)(=O)c3ccc4c(c3)CCCC(=O)N4)CC2)cc1`, the Potency entry is “inactive”.

`CCOC(=O)c1ccccc1NC(=O)CC1Nc2ccccc2NC1=O` (configuration not stated): the Potency was 39.8 µM (active).

As for `CCOc1ccccc1NC(=O)Cn1c2ncccc2c(=O)n1-c1ccc(C)c(C)c1`, the Potency entry was “inactive”.

Turning to `CCCc1cc(-c2nc(-c3ccc(C)cc3)cs2)ccn1`, the Potency entry is “inactive”.

In the case of `O=C1N=c2ccccc2=C/C1=C\c1c(O)[nH]c(=S)[nH]c1=O`, the Potency is 10 µM (active).

As to `Cc1cccc(CS(=O)(=O)c2ncc(Cl)c(C(=O)Nc3ccc(F)cc3)n2)c1`, the Potency is 7.08 µM (active).

Turning to `C/C(=N\NC(=O)c1ccc2ccccc2c1)c1cccnc1`, the Potency result was “inactive”.

For `COc1ccc(N/C=C(\C2OC(=O)c3ccccc32)[N+](=O)[O-])cc1` (configuration not stated), the Potency result was “inactive”.

For `Cc1ccc(C(=O)Nc2ccccc2F)cc1S(=O)(=O)N1CCOCC1`, the Potency result is “inactive”.

On to `O=C(Nc1cccc2cccnc12)c1cccc2c(Br)cccc12`, for which the Potency result is “inactive”.

For the compound `CCOc1ccc(C2C(=O)N(C3CCCCC3)CC(=O)N2CCC2=CCCCC2)cc1OC` (configuration not stated), the Potency entry is “inactive”.

On to `Cc1ccc(-n2c(=O)c3cccnc3n2CC(=O)Nc2ccccc2C(F)(F)F)cc1C`, for which the Potency entry was “inactive”.

On to `COc1ccc(N2CCN(Cc3nc4c(c(=O)[nH]c(=O)n4C)n3Cc3ccc(Cl)cc3)CC2)cc1`, for which the Potency entry was “inactive”.

Take `CCC1=C/C(=C\c2ccc3c(c2)OCO3)C(=O)S1`: the Potency was 28.2 µM (active).

With `Cc1ccc(C)c(N2C(=O)N(Cc3c(F)cccc3Cl)c3ccccc3S2(=O)=O)c1`, the Potency entry was “inactive”.

On to `O=C(CNS(=O)(=O)c1ccccc1)N1CCN(C(=O)c2ccco2)CC1`, for which the Potency entry was “inactive”.

As for `CC(CCO)Nc1nc2c([nH]1)c(=O)n(C)c(=O)n2C` (configuration not stated), the Potency entry was “inactive”.

On to `O=C(NNC(=O)C1CCC1)c1ccccc1`, for which the Potency result is “inactive”.

For `CC(=O)N1CCCc2cc(S(=O)(=O)N3CCC(C(=O)NC4CCCCC4)CC3)ccc21`, the Potency entry was “inactive”.

For the compound `Cc1nnc(SCC(N)=O)n1CC1CCCO1` (configuration not stated), the Potency entry is “inactive”.

As to `Cc1cccc(-n2c(O)c(C=Nc3ccccc3N)c(=O)[nH]c2=O)c1`, the Potency result was “inactive”.

For the compound `O=C(NCCc1ccccc1)C(=O)NCC(c1ccco1)S(=O)(=O)c1ccccc1` (configuration not stated), the Potency entry was “inactive”.

With `Cc1ccc(C)c(OCC(=O)Nc2sc3c(c2C#N)CCCC3)c1C`, the Potency entry was “inactive”.

As to `Cc1ccc2[nH]c3c(=O)n(CC(=O)NC(C)C)ncc3c2c1`, the Potency entry was “inactive”.

With `COc1cc(C(=O)N2CCN(C(=O)COc3cccc(C)c3)CC2)cc(OC)c1OC`, the Potency entry was “inactive”.

Turning to `CCC(c1nnnn1Cc1ccco1)N(CCc1ccccc1)Cc1cc2cccc(C)c2[nH]c1=O` (configuration not stated), the Potency is 22.4 µM (active).

For `COc1ccc(CNC(=O)CSc2nc3ccccc3nc2Cc2ccccc2)cc1`, the Potency result is “inactive”.

Take `COc1cc(Cl)c(C)cc1NC(=O)CCc1nc2cccnc2n1Cc1cccs1`: the Potency result is “inactive”.

`O=C(Nc1ccccc1N1CCOCC1)c1csc2c1CCCC2`: the Potency entry is “inactive”.

For the compound `O=C(c1cc(-c2ccco2)nc2ccccc12)N(Cc1nnc(-c2ccc(Cl)cc2)o1)C1CC1`, the Potency was 8.91 µM (active).

Turning to `COc1ccc(C(CC(=O)N2CCN(c3ccccc3)CC2)c2c(O)cc(OC)cc2OC)cc1` (configuration not stated), the Potency result is “inactive”.

With `CC1CC(C)CN(C(=O)CSc2ccsc2[N+](=O)[O-])C1` (configuration not stated), the Potency entry is “inactive”.
